Sampled rows, rich in hits. Any-hit rate of the full collection: about 11%.
HTT aggregate: reduces HttQ103-GFP aggregates in PC12 cells; PC12 HttQ103-GFP aggregates, Acumen cytometry, 40 h; Potency, µM (doses to about 46.1 µM), for inactives: top-dose activity change, negative = inhibition, usual class: inhibitors; actives 1.1% (n = 220,000); note: potency is the fitted concentration of half-maximal effect; % is set by controls: 0 for no effect and ±100 for the full control effect; nearly all actives have a fitted effect of over 60% in size
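Huntingtin Q103 exon 1–GFP aggregates in induced PC12 cells (100 nM tebufenozide) were quantified by cytometry from lysates, with compounds dosed in titration.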
HTT ATP protect: protects HTT-Q103 PC12 cells, measured by ATP; PC12 HTT-Q103 induced, cytoprotection, ATP luminescence, 40 h; Potency, µM (highest dose often 56.4 µM), inactives show cytoprotection (ATP increase), usual class: activators; actives 0.14% (n = 230,000); AID 1471; note: potency is the fitted concentration of half-maximal effect; % of control where 0% means no effect; nearly all actives have a fitted effect of over 45% in size
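Stable PC12 Q103-GFP cells in serum-supplemented, phenol red-free DMEM; induction by tebufenozide at 100 nM final; compound dose series; cell viability quantified luminescently from ATP.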
PNC assembly inh: blocks assembly of the perinucleolar compartment | activity change (PNC), negative = inhibition, % at 10 µM | PC3M PTB-GFP, PNC prevalence imaging, 16 h; hits give low values | actives 3.1% (n = 140,000);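 active = readout at or below -70, meaning at least 70% loss of cells showing the perinucleolar compartment, a nuclear body marking cancer cells; inconclusive = readout between -30 and a set limit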;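 note: plate controls were DMSO wells for no effect and camptothecin positive control wells for full effect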
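Read-out is percentage of cells bearing a perinucleolar compartment, from automated 20x imaging of fixed, Hoechst-stained PC3M PTB-GFP cells. Cells were seeded 4 h, then exposed 16 h to compound (23 nl of library stock) in duplicate plates.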
ALDH1A1 block: blocks purified human ALDH1A1 activity; Purified ALDH1A1, NADH fluorescence, propionaldehyde substrate; actives 7.3% (n = 220,000); Potency, µM (series often up to 75.3 µM), inactives show at the highest dose activity, negative = inhibition, usual class: inhibitors; active = well fitted inhibition curve with a large enough effect, not every such curve was filed as active; inconclusive = small, poorly fitted or top-dose-only effect, or another doubt; inactive = no such curve, though single readings can be large or run the other way;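 note: potency is the fitted concentration of half-maximal effect; plate controls were no enzyme wells and a reference inhibitor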
CBFb-RUNX1 inh: blocks binding between human CBF-beta and RUNX1 | AlphaScreen CBFb-His/RUNX1-biotin binding, biochemical | Potency, µM (top dose mostly 59.8 µM), for the others: at the highest dose activity, negative = inhibition, hits mostly inhibitors | 230,000 tested, under 10 active | AID 1477; note: % of control where 0% means no effect
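Read-out: AlphaScreen. Format: His-CBF-beta with biotinylated RUNX1 (30 nM each) preincubated 20 min, compound 15 min, Ni-chelate plus streptavidin beads 90 min; room temperature throughout.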
HPGD block: blocks human HPGD enzyme activity; purified HPGD, NADH fluorescence kinetic, PGE2 substrate; actives 4.3% (n = 150,000); AID 894; Potency, µM, inactives show top-dose activity change, negative = inhibition, usual class: inhibitors; active = well fitted inhibition curve with a large enough effect, not every such curve was filed as active; inconclusive = small, poorly fitted or top-dose-only effect, or another doubt; inactive = no such curve, though single readings can be large or run the other way; note: potency is the fitted concentration of half-maximal effect; % is set by controls: 0 for no effect and ±100 for the full control effect
Target sequence (P15428 whole entry, looked up): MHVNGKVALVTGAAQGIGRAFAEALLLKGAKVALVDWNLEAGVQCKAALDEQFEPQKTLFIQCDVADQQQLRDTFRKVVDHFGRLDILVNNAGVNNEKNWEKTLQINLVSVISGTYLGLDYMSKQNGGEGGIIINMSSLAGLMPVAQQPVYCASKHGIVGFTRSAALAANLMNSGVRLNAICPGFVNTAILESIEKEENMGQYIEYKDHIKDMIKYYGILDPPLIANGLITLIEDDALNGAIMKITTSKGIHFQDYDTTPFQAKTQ
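20 nM HPGD preincubated 15 min at room temperature with compound in 50 mM Tris-HCl pH 8, 0.01% Tween 20. Started with 1 mM NAD+ and 30 uM prostaglandin E2; NADH fluorescence (360/450 nm) read 5 times over 30-s intervals, last minus first.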
* = called active by the depositor; ? = inconclusive; . = no result shown; [ ] = dose if it differs, or a comment. Unless noted, calls come from the whole dose curve; as a rule, active = well fitted curve in the direction sought with a large enough effect; inconclusive = small, poorly fitted or top-dose-only effect, or another doubt; inactive = no such curve, though single readings can be large; an effect the other way counts as inactive or inconclusive.

SMILES	HTT aggregate	HTT ATP protect	PNC assembly inh	ALDH1A1 block	CBFb-RUNX1 inh	HPGD block
COc1ccc(CNC(=O)c2csc(Cc3ccc(Cl)cc3)n2)cc1	?	-36.2%	-106.0*	-5.9%	14.0%	-11.5%
COc1ccc(CNC(=O)c2csc(Cc3ccc(OC)cc3)n2)cc1	-14.4%	-19.4%	30.1	-2.4%	5.3%	-6.5%
Cc1cccc(NC(=O)CCC(=O)OCC(=O)c2ccc(Oc3ccc([N+](=O)[O-])cc3)cc2)c1	1.3%	15.6%[10 µM]	9.2	7.08µM*	-5.3%	-21.4%
Cc1cc(C(=O)N/N=C/c2cc([N+](=O)[O-])ccc2O)c2ccccc2n1	7.08µM*	32.3%[10 µM]	-7.7	-0.2%	.	-15.6%
CC(C)CO/N=C1/[C@H]2O[C@@H]2[C@@H](O)[C@H]2[C@H]1CCn1c(=O)n(C)c(=O)n12	.	-6.3%[10 µM]	.	-0.1%[13.5 µM]	8.2%[13.1 µM]	.
Cc1ccc(C(=O)NC(=S)NNC(=O)COc2ccccc2C)cc1	7.6%	-37.5%	.	11.2µM*	3.1%	.
O=C(COC(=O)c1ccc2ccccc2c1)Nc1ncc(C(F)(F)F)cc1Cl	1.3%	18.1%	4.5	-13.6%	0.5%	-33.1%
O=c1cc(O)c2sc(Nc3ccc(F)c(Cl)c3)nc2[nH]1	-9.1%	-17.6%	.	7.94µM*	-1.6%	.
Nc1ccc(-c2ccc(Nc3cc(S(=O)(=O)O)c(N)c4c3C(=O)c3ccccc3C4=O)cc2)c(S(=O)(=O)O)c1	.	3.5%[10 µM]	.	-15.0%[13.5 µM]	.	-28.0%
Cc1cc(C(=O)N[C@@H](c2ccccc2)[C@]2(C)C[C@H]2[C@@H](C)C(=O)Nc2ccc3ccccc3c2)no1	-15.7%	-5.4%	46.6	4.4%	0.2%[2.36 µM]	-19.7%
C=CCc1ccc(OCC(O)CN2CCCCC2)c(OC)c1 (configuration not stated)	4.2%	-17.8%[0.074 µM]	-9.8	-6.7%	2.6%	-6.6%
CCn1cc(C(=O)NCc2ccccc2Cl)cn1	-9.4%	.	?	6.8%	19.6%	31.6µM*
O=C(O)c1cccc(NC(=S)NC(=O)c2ccc(-c3ccccc3)cc2)c1	4.3%[9.22 µM]	-68.3%	.	25.1µM*	-9.8%	.
CCN1CCN(c2cc(C)c3cc(NC(=S)N4CCN(c5ccccc5F)CC4)ccc3n2)CC1	?	-44.9%	.	12.6µM*	-9.1%	.
COc1cc(OC)c(OC)cc1/C=C1\CCC(C2CCCC2)C1=O (configuration not stated)	0.3%	-30.0%	.	2µM*	-14.8%	.
Nc1nc(SCCO)[nH]c(=O)c1NC(=O)c1ccccc1F	-12.3%	-16.0%	.	12.6%	3.2%	.
CC(C)C1O/C(=N/C(=O)Nc2ccc(Cl)c(Cl)c2)NC1=O (configuration not stated)	2.5%	-14.2%	-15.8	?	0.7%	20µM*
Cc1ccc(NC(=O)Cn2nnc(-c3ccccc3NC(=O)c3cccs3)n2)cc1	?	-86.4%	-87.7*	-8.5%	0.0%	?
O=C1OC(c2ccccc2)c2ccccc21 (configuration not stated)	-5.4%	.	33.2	14.1µM*	2.8%	-9.7%
COc1ccc(N(CC(=O)Nc2ccc(S(=O)(=O)N3CCOCC3)cc2)S(=O)(=O)c2ccccc2)cc1	1.3%	6.2%	?	-5.2%	-5.7%	-7.2%
CC(C)(C)c1ccc(O)c(N)c1	16.6%	-15.1%	2.7	?	-4.0%	-16.7%
O=C1C=CC2=C3c4cc(O)c(O)cc4CC3(O)COC2=C1O (configuration not stated)	.	4.9%[1.9 µM]	.	?	?	25.1µM*
CCN(c1ccc(NS(=O)(=O)c2cc(Cl)ccc2Cl)cc1)C(C)C	10µM*	1.4%[10 µM]	33.4	?	-3.5%	-21.7%
O=C(NCc1ccccc1Cl)c1ccc(Br)o1	12.8%	-40.8%	.	?	-2.5%	.
Cc1nn(-c2ccccc2)c(C)c1/C=N/NC(=O)c1cc(C(C)(C)C)[nH]n1	1.4%	-1.7%[10 µM]	-82.6*	?	2.5%	-26.7%
NNC(=O)CS(=O)(=O)Nc1ncccn1	.	-6.0%[10 µM]	.	15.7%[13.5 µM]	.	-7.6%
Cc1ccsc1-c1n[nH]c(=S)n1C1CCCCC1	8.8%	.	6.2	3.3%	-12.1%	-28.8%
